Screening results as filed in PubChem.
Tau fil binding: binders of human tau filaments | recombinant tau filaments, thioflavin S fluorescence, 15 h; filaments grown with octadecylsulfate alongside compound | Potency, µM (doses to about 57.1 µM), for inactives: top-dose activity change, negative = inhibition | AID 596 | P10636 | hit rate 2% among 71,000;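 further: potency means the concentration at half of the fitted maximal effect; on the % scale 0 is the no-effect control and ±100 the full control effect; actives lower thioflavin S fluorescence by blocking filaments or displacing dye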
Target sequence (P10636 whole entry, looked up): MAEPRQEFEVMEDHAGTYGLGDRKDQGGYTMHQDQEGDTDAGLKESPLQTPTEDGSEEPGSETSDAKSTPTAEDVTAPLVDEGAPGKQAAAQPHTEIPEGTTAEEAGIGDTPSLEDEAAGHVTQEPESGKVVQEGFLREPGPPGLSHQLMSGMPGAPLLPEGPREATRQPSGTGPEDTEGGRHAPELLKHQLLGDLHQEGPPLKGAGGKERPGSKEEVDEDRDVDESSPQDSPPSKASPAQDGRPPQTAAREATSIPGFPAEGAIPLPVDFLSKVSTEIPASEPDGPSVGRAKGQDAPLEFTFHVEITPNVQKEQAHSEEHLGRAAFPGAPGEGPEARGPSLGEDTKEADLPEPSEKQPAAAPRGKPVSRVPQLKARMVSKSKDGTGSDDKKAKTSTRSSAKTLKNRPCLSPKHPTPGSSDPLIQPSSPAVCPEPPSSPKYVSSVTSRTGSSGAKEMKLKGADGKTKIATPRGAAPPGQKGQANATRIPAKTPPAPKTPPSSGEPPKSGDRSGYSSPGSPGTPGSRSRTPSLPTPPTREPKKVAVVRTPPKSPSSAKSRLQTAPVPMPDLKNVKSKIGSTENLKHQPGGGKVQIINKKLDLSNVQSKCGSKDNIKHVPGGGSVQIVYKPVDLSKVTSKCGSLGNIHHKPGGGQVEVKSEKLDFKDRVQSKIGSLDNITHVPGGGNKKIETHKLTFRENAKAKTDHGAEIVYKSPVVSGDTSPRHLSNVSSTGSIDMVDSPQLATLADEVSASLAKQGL
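Thioflavine S fluorescence (ex 450, em 510 nm) reports filaments formed from 1 uM human tau plus 30 uM ODS over 15 h at 37 C (10 mM HEPES pH 7.4, 100 mM NaCl, 5 mM DTT); compounds displacing dye or blocking filaments lower signal.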
HEK293 cAMP ctrl: raises cAMP in parental HEK293 cells, TSHR agonist counter-screen. parental HEK293 CNG cAMP sensor, membrane potential fluorescence. Potency, µM (doses to about 57.1 µM), for inactives: top-dose activation, most hits filed as activators. hit rate 2.5% among 73,000. AID 938; further: potency means the concentration at half of the fitted maximal effect; % of control where 0% means no effect; nearly all actives have a fitted effect of over 55% in size
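Parental HEK 293 cells stably expressing a modified CNG channel (no TSHR) report cAMP rise as membrane depolarization. Membrane potential dye with 100 uM RO 20-1724 was loaded for 60 min at room temperature, then compound added for 30 min; fluorescence read at 590 nm.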
ERK AVP inh: blocks ERK signaling stimulated by vasopressin | HEK293-V1b, vasopressin-stimulated pERK AlphaScreen | Potency, µM (top dose mostly 57.5 µM), for the others: top-dose activity, negative = inhibition, hits mostly inhibitors | hit rate 0.99% among 72,000 | AID 995; further: potency means the concentration at half of the fitted maximal effect; on the % scale 0 is the no-effect control and ±100 the full control effect; nearly all actives have a fitted effect of over 55% in size
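Overnight-seeded V1b-HEK293 cells in 1% FBS got compound, then vasopressin (25 nM final, 5 min, 37C), then lysis buffer. AlphaScreen detection of phospho-ERK; activity normalized to basal and full-stimulation controls.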
TSHR agonist: agonists of human thyroid stimulating hormone receptor | HEK293-CNG-TSHR cells (CNG channel as cAMP sensor), membrane potential dye, cAMP | Potency, µM (titrated, usually from 57.1 µM), for the others: top-dose activation, usual class: activators | hit rate 0.48% among 73,000 | AID 926; active means well fitted activation curve with a large enough effect in the main read-out, with a control signal flat, not every such curve was filed as active; inconclusive means small, poorly fitted or top-dose-only effect, or a change in a side signal; inactive means no such curve, though single readings can be large or run the other way; % of control where 0% means no effect;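 further: the control signal comes from parental cells without the receptor; potency means the concentration at half of the fitted maximal effect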
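HEK 293 cells stably expressing TSHR and a cAMP-gated CNG channel; parental CNG-only cells as counterscreen. Cells preloaded 60 min with membrane potential dye plus 100 uM RO 20-1724, then compound 30 min; fluorescence read at 590 nm.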
CRE-bla Fsk: CRE-bla signaling modulation under forskolin stimulation. Potency, µM (series often up to 38.2 µM), for the others: at the highest dose activity change, negative = inhibition, actives largely listed as activators. CHO CRE-bla reporter (cAMP response element driving beta-lactamase), forskolin EC10, beta-lactamase ratio. hit rate 2.5% among 71,000; active means well fitted activation curve with a large enough effect in the signal ratio, with a control signal flat, not every such curve was filed as active; inconclusive means small, poorly fitted or top-dose-only effect, or effect the other way, or a change in a side signal; the % refers to the signal ratio; further: potency means the concentration at half of the fitted maximal effect; % of control where 0% means no effect
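Reporter-gene assay: CHO cells with beta-lactamase behind cAMP responsive elements, co-treated with compound and EC10 NKH 477 for 3 hours at 37 degrees Celsius. Activity came from the 460/530 nm CCF4 emission ratio.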
Tau ThS bind: compounds binding human tau filaments, displacing Thioflavin S | recombinant tau filaments, Thioflavin S fluorescence displacement | hit rate 40% among 60 | shares compounds with Tau fil binding | AID 911 | Potency, µM; calls by dose curve
aSyn ThS displ: alpha-synuclein fibril binding by ThS displacement. shares compounds with Tau fil binding. hit rate 40% among 60. recombinant alpha-synuclein fibrils, ThS fluorescence displacement. Potency, µM; calls by dose curve
Abeta ThS bind: compounds binding human beta amyloid fibrils, displacing Thioflavin S; hit rate 50% among 60; AID 956; Abeta1-42 fibrillization, thioflavin S fluorescence, overnight 37 C; Potency, µM; shares compounds with Tau fil binding; calls by dose curve
Numbers without * were called inactive; i = inactive; ? = inconclusive; nt = not tested or not shown; [ ] = remark or other dose. Only some compounds are listed: those with a hit (about 7.6% of all), similar ones and a draw of the others. Unless noted, the call rests on the fitted dose curve; in most records, active means well fitted curve in the direction sought with a large enough effect; inconclusive means small, poorly fitted or top-dose-only effect, or another doubt; inactive means no such curve, though single readings can be large; an effect the other way counts as inactive or inconclusive.

SMILES	Tau fil binding	HEK293 cAMP ctrl	ERK AVP inh	TSHR agonist	CRE-bla Fsk	Tau ThS bind	aSyn ThS displ	Abeta ThS bind
Cc1ccc(CNC(=O)CS(=O)Cc2nc(-c3ccccc3C)oc2C)cc1 (stereo not given)	22.4%	?	6.4%	?	-8.9%	nt	nt	nt
Cc1noc(C)c1-c1ccc2ncnc(N(C)C)c2c1	-1.9%	?	-3.4%	?	?	nt	nt	nt
Cc1cnc(CNc2cc(-c3ccc(N(C)C)cc3)ncn2)cn1	-12.6%	3.3%	-9.9%	7.4%	8.3%	nt	nt	nt
CC1(C)CC(=O)C(C(=O)CCCCC(=O)C2C(=O)CC(C)(C)CC2=O)C(=O)C1	-35.5%	?	11.3%	?	?	i	i	i
Cc1ccc2nc(NC(=O)C3CCCN(S(=O)(=O)c4cccc5nsnc45)C3)sc2c1 (stereo not given)	7.94µM*	-17.4%	-5.3%	-9.1%[11.4 µM]	-14.5%	i	?	i
COC(=O)[C@H](C)NC(=O)Nc1ccc(OC)c(OC)c1	-2.4%	14.2%	-8.5%	0.7%	?	nt	nt	nt
CC(C)Nc1nc(NC(C)C)nc(N(C)C#N)n1	-7.1%	1.9%	-5.5%	5.5%	12.6µM*	nt	nt	nt
COc1ncc2nc(-c3cccs3)c(=O)n(CCc3ccccc3)c2n1	4.1%	18.8%	?	10.5%	?	nt	nt	nt
CCNc1sc(C(=O)c2cccs2)c(N)c1-c1nc2ccccc2s1	12.6µM*	-22.8%	?	-18.6%	?	nt	nt	nt
C/C=C/Cn1c(SCc2ccc(C)cc2)nc2c1c(=O)[nH]c(=O)n2C	8.0%	?	13.3%	?	12.6µM*	nt	nt	nt
COc1cccc(OC)c1OCCNC[C@@H]1CSc2ccccc2O1	-3.6%	?	-2.7%	?	-12.9%	nt	nt	nt
CN1CCN(c2ncnc3ccc(-c4ccccc4C(F)(F)F)cc23)CC1	-11.3%	?	?	?	?	nt	nt	nt
Nc1ccccc1NC(=O)c1ccccc1	i	0.3%	27.9%	-5.4%	?	i	i	i
CCCCC#CC1C=CC(Oc2ccc(C(=O)OC)cc2)C(COC(=O)OCC)O1 (stereo not given)	nt	12.0%[11.4 µM]	25.9%[11.5 µM]	14.6%[11.4 µM]	nt	nt	nt	nt
C=CCSSSCC=C	nt	nt	-13.3%	nt	nt	nt	nt	nt
N#Cc1nc(COc2ccccc2)oc1N1CCC(Cc2ccccc2)CC1	21.2%	?	4.7%	?	?	nt	nt	nt
COC(=O)[C@H](Cc1ccccc1)NC(=O)[C@]1(C)C[C@H]1[C@H](NC(=O)OCc1ccccc1)c1ccccc1	-23.3%	5.01µM*	-3.3%	?	-7.9%	nt	nt	nt
COc1ccc2nc(N=Nc3ccc(N(C)C)cc3)sc2c1	nt	nt	nt	nt	nt	0.1µM*	i	0.1µM*
COc1ccc(-c2nc3cnc(OC)nc3n(Cc3cccs3)c2=O)cc1	13.0%	3.4%	-7.2%	19.5%	?	nt	nt	nt
CCN(CC)CCCC(C)n1c(-c2ccccc2)nc2c(NCc3ccccc3)nc(C)nc21 (stereo not given)	135.4%	29.4%	17.3%	16.2%	-17.5%	nt	nt	nt
Cc1cc(C)n(-c2nc(C)nc(N)n2)n1	1.0%	-4.1%	-5.8%	-2.0%	-2.4%	nt	nt	nt
C[C@@H]1C[C@H](C)CN(S(=O)(=O)c2cc(Cl)c(Oc3ccc([N+](=O)[O-])cc3Cl)c(Cl)c2)C1	-25.4%[11.4 µM]	-6.4%[11.4 µM]	-0.7%[11.5 µM]	2.4%[11.4 µM]	-3.5%[7.6 µM]	nt	nt	nt
COC(=O)C(NC(=O)c1ccccc1)=C(C)C	-0.5%	2.4%	-6.8%	-10.2%	-11.2%	nt	nt	nt
Nc1ccc2nc(-c3ccc(Cl)cc3)[nH]c2c1	7.94µM*	10.5%	nt	-2.8%	?	i	?	?
c1ccc(-c2nnn(C34CC5CC(CC(C5)C3)C4)n2)cc1	-15.0%	19.0%	35.0%	31.6µM*	?	nt	nt	nt
SMILES	Tau fil binding	HEK293 cAMP ctrl	ERK AVP inh	TSHR agonist	CRE-bla Fsk	Tau ThS bind	aSyn ThS displ	Abeta ThS bind
COc1ccc(COC(=O)N/N=C2/C[C@@H](O)[C@@H](O)[C@@H]3[C@@H]4C(=O)N(C(C)(C)C)C(=O)[C@H]4CC[C@@H]23)cc1	nt	4.1%[11.4 µM]	2.1%[11.5 µM]	4.8%[11.4 µM]	nt	nt	nt	nt
CCN1CCN(c2nc3ccccc3nc2C(C#N)C(=O)OC2CCCCC2)CC1 (stereo not given)	0.794µM*	-52.7%	-2.9%	?	-2.1%	2.84µM*	1.76µM*	1.4µM*
Cc1ccc2nc(NC(=O)C3CCN(S(=O)(=O)c4cccc5nsnc45)CC3)sc2c1	5.01µM*	-3.4%	-0.9%	-8.3%	?	i	?	i
Cn1cc(-c2nc3cnc(N4CCNCC4)nc3n(C)c2=O)c2ccccc21	139.0%	-3.4%	12.4%	-6.6%	?	nt	nt	nt
COc1ccc(Oc2ncc3nc(-c4ccc(OC)cc4)c(=O)n(C4CC4)c3n2)cc1	15.1%	12.9%	7.6%	3.0%	?	nt	nt	nt
Cc1ccc(/C=N/c2sc3c(c2C#N)CCC3)s1	2.51µM*	0.4%	-20.7%	-6.2%	-22.8%	i	?	i
Nc1nc(-c2ccc(Cl)cc2)nn1C(=O)c1cccnc1	-7.3%	1.2%	-25.9%	-2.9%	-4.2%	nt	nt	nt
C=CCOC(=O)C(C#N)c1nc2ccccc2nc1N1CCN(c2ccccc2OC)CC1 (stereo not given)	2.51µM*	25.0%	?	19.5%	28.7%	4.01µM*	1.42µM*	1.13µM*
c1cc2c3c(cccc3c1)NC1(CCCCCC1)N2	2.51µM*	-3.9%	-24.2%	nt	-8.7%	?	6.29µM*	2.24µM*
COc1ccc(-c2cc(C(=O)N/N=C\c3cc(OC)c(OC)c(OC)c3)[nH]n2)cc1	nt	-13.4%	nt	0.4%	nt	nt	nt	nt
Cc1ccccc1Cn1ccc(NC(=O)c2cnn3c(C(F)(F)F)cc(-c4ccco4)nc23)n1	2.51µM*	?	?	?	?	?	2.63µM*	6.74µM*
O=C(C1CCCN(S(=O)(=O)c2cccc3nonc23)C1)N1CCC(Cc2ccccc2)CC1 (stereo not given)	3.16µM*	-5.9%	-17.9%	1.0%[11.4 µM]	-1.2%	?	i	i
CN(C)c1ccc(C(=C2C=CC(=[N+](C)C)C=C2)c2ccc(N(C)C)cc2)cc1	0.126µM*	-39.6%	10µM*	?	?	0.18µM*	0.151µM*	0.15µM*
Cc1ccc2nc(-c3ccc(N=Nc4cc(S(=O)(=O)O)c5ccccc5c4O)cc3)sc2c1S(=O)(=O)O	nt	nt	nt	nt	nt	2.1µM*	9.54µM*	?
CCOC(=O)c1c(C)[nH]c(C(=O)COC(=O)c2ccccc2NC(=O)c2ccco2)c1C	24.6%	-0.2%	12.0%	1.8%	2µM*	nt	nt	nt
COCCOC(=O)c1[nH]c2c(c1C)C(=O)CC(c1cc(OC)ccc1OC)C2 (stereo not given)	i	23.5%	nt	13.2%	?	nt	nt	nt
CCC(=O)NCCC(c1ccco1)c1ccccc1OC (stereo not given)	-2.4%	16.4%	-28.2%	11.2%	14.3%	nt	nt	nt
